An excerpt weighted towards active compounds, which were near 2.9% of everything screened.
pPAFAH FP inh: inhibitors of human plasma PAF acetylhydrolase (pPAFAH). inhibition, % at 3.39 µM. hit rate 1.5% among 330,000. Q13093. recombinant pPAFAH, FP-rhodamine probe fluorescence polarization;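 active = inhibition above the mean inhibition across the screen plus 3 SD, cut at about 25% in these data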;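 note: inhibitors block binding of the rhodamine activity-based probe so polarization drops; 0% = enzyme with DMSO and 100% = wells lacking pPAFAH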
Fam108B counter: Fam108B inhibition, counter-screen for RBBP9 inhibitors; recombinant Fam108B, FP-Rh probe fluorescence polarization; inhibition, % at 9.51 µM; hit rate 0.33% among 300,000;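 active = inhibition above the screen mean inhibition plus 3 SD, computed separately per campaign, cut at about 18% in these data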;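 note: inhibitors lower polarization as less probe binds the enzyme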
PAFAH1B2 inh: PAFAH1B2 (human) inhibition; hit rate 1.2% among 340,000; inhibition, % at 3.39 µM; P68402; recombinant PAFAH1B2, FP-rhodamine activity probe, fluorescence polarization; AID 492953;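 active = inhibition above the mean of all tested compounds plus 3 SD, cut at about 24% in these data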;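 note: 0% = enzyme with DMSO and 100% = wells lacking PAFAH1B2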
PME-1 primary: blocks human protein phosphatase methylesterase 1. recombinant PME-1, FP-Rh probe fluorescence polarization. inhibition, % at 5.9 µM. hit rate 0.53% among 320,000. AID 2130;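 active = inhibition above the campaign mean of all compounds plus 3 SD, cut at about 26% in these data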;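 note: competitive labeling of PME-1 active site by serine hydrolase directed probe; 0% = PME-1 with DMSO and 100% = wells lacking PME-1 enzyme; inhibitors block probe labeling so polarization falls and inhibition rises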
Target sequence (Q9Y570 whole entry, looked up): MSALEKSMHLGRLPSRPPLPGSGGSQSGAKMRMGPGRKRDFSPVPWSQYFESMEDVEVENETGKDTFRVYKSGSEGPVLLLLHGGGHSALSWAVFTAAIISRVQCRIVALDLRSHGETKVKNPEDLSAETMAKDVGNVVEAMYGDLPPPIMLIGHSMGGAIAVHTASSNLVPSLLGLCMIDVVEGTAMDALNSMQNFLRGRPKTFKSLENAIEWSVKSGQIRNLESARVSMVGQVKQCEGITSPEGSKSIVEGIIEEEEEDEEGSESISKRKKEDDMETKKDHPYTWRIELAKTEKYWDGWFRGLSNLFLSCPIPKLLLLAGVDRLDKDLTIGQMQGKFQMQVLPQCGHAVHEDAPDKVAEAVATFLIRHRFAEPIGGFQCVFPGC
PAFAH2 FP inh: PAFAH2 (human) inhibition. hit rate 0.99% among 340,000. Q99487. inhibition, % at 3.39 µM. recombinant PAFAH2, FP-rhodamine activity probe, fluorescence polarization. AID 492956;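 active = inhibition above the mean over all tested compounds plus 3 SD, cut at about 30% in these data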;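 note: inhibitors block probe labeling of enzyme so polarization drops; 0% = enzyme with DMSO and 100% = wells lacking PAFAH2 protein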
PAFAH1B3 inh: PAFAH1B3 (human) inhibition; Q15102; recombinant PAFAH1B3, FP-rhodamine probe, fluorescence polarization; inhibition, % at 3.39 µM; hit rate 0.28% among 340,000; AID 492972;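 active = inhibition above the screen-wide average of all tested compounds plus 3 SD, cut at about 25% in these data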;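 note: 0% = enzyme with DMSO only and 100% = wells lacking PAFAH1B3 protein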
Target sequence (Q15102 whole entry, looked up): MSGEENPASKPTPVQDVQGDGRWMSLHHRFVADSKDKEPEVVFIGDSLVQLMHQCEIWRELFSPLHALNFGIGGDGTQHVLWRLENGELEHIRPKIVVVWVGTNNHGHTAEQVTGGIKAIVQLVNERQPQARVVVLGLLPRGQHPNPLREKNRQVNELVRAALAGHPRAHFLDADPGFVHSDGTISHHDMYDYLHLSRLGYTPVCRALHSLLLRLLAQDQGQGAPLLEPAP
The depositor's hits bear a star; x = not tested or not shown.

SMILES	pPAFAH FP inh	Fam108B counter	PAFAH1B2 inh	PME-1 primary	PAFAH2 FP inh	PAFAH1B3 inh
CCN1C(=O)[C@H]2[C@H]3CN=C(SCc4ccc(C#N)cc4)N3[C@@](CC)(C(=O)OC)[C@H]2C1=O	3	x	21	x	2	6
COc1ccc(N(C)S(=O)(=O)c2cccc(C(=O)N3CCN(S(=O)(=O)c4ccc(C)cc4)CC3)c2)cc1	7	0	55*	20	-2	9
FC(F)(F)c1cccc(NC(=S)NNC(=S)NCc2ccccc2)c1	48*	14	19	11	14	16
O=C(O)c1cc(NS(=O)(=O)c2ccc3ccccc3c2)ccc1O	3	-2	48*	-2	21	5
COc1ccccc1NC(=O)C1CCC(CNc2c(N3CCCCC3)c(=O)c2=O)CC1 (stereo not drawn)	3	2	-1	-1	-3	3
COc1ccc(NC(=O)CSc2nc(N3CCCCC3)nc(N3CCCCC3)n2)cc1	6	-2	-1	-1	-8	7
O=C1CC(c2ccccc2)CN1C(=O)c1cccnc1 (stereo not drawn)	2	-1	3	-4	-2	0
COc1cccc(-c2nnc(SC(C(=O)c3c[nH]c4ccccc34)c3ccccc3)n2C)c1 (stereo not drawn)	-7	-3	-3	56*	-2	7
CC1(C)CC(=O)C2=C(C1)c1c(ccc3ccccc13)NC2c1ccc(C(=O)O)cc1 (stereo not drawn)	5	-2	-2	9	5	-2
NC(=O)c1ccc(NC(=O)COC(=O)/C=C/c2cccs2)cc1	-1	0	1	3	17	6
CCOc1ccc(N(C(C)C(=O)N/N=C(\C)C(C)(C)C)S(C)(=O)=O)cc1 (stereo not drawn)	5	-5	2	2	0	-5
COC(=O)CNC(=O)COC(=O)/C=C/c1ccc(F)cc1	3	0	-2	-3	-2	0
CC(C)C(=O)NC(c1ccc(Cl)cc1Cl)c1ccc2cccnc2c1O (stereo not drawn)	26*	5	-1	0	-12	9
O=C(OCC(=O)N1CCCCC1)c1cccs1	2	x	4	x	10	6
CCOC(=O)c1cc(C(=O)OCC)c(=O)[nH]c1C	2	-1	0	0	-2	8
Clc1ccc(SCc2cc(-c3ccccc3)no2)cc1	-1	4	42*	-3	1	4
COCCn1cnc2c1c(=O)n(Cc1ccccc1C#N)c(=O)n2Cc1ccccc1	5	-2	-3	13	1	-4
CC(C)(C)C(=O)Nc1c2c(nc3c1CCC3)CCCC2	8	5	-4	-4	4	0
CC1CCN(S(=O)(=O)c2nnc(NC(=O)c3ccccc3Br)s2)CC1	3	-5	28*	2	3	5
CCN(C(=O)CN1C(=O)NC(c2ccccc2)(c2ccc(C)c(C)c2)C1=O)C1CCCCC1 (stereo not drawn)	8	x	26*	-2	-2	6
Oc1ccc(Br)cc1C=Nc1ccc2c3c(cccc13)CC2	28*	6	5	0	6	13
Cc1ccc(CN2CC(C(=O)Nc3ccc(C)c(S(=O)(=O)N4CCCCC4)c3)CC2=O)cc1 (stereo not drawn)	x	x	-1	x	0	7
CC(C)=C1CCC(C)CC1=NNC(N)=S (stereo not drawn)	x	x	27*	x	5	7
O=C(/C=C/c1ccco1)NCCc1ccc(F)cc1	3	2	2	-5	7	2
COC(=O)c1cc(S(=O)(=O)N2CCOCC2)c(Cl)cc1N1CCOCC1	4	-2	0	-1	2	2
SMILES	pPAFAH FP inh	Fam108B counter	PAFAH1B2 inh	PME-1 primary	PAFAH2 FP inh	PAFAH1B3 inh
O=C(CN(Cc1ccco1)C(=O)CNS(=O)(=O)c1ccc(F)cc1)NCc1ccco1	4	-2	4	-2	13	0
Cc1ccc(S(=O)(=O)N2CCCCC2)cc1NC(=O)COC(=O)c1ccc2c(c1)OCO2	10	-3	4	40*	15	3
O=C(NC(CC(=O)N1CCN(c2ccccc2O)CC1)c1ccccc1)c1ccccc1Cl (stereo not drawn)	7	x	-4	-1	-5	-7
CCN(Cc1ccccc1)c1ccc(/C=N/NC(=O)c2cccc(S(=O)(=O)N3CCOCC3)c2)cc1	28*	9	13	3	-7	3
CCc1cc2cc(C)ccc2nc1SCC(=O)N1CC(=O)Nc2ccccc21	29*	-5	0	-5	-11	7
CN1C(=O)C(CC(=O)Nc2ccc(F)cc2)N(CCCc2ccccc2)C1=S (stereo not drawn)	2	5	27*	10	1	2
CCOc1ccc(NS(=O)(=O)c2ccc(-c3cnc(C4CC4)o3)cc2)cc1	31*	-3	8	2	0	3
Cc1cccc(OCC(=O)Nc2nnc(S(=O)(=O)N3CCCCC3)s2)c1	-1	-8	5	-3	1	4
COc1ccccc1N(Cc1ccccc1)S(=O)(=O)c1cccc(C(=O)O)c1	34*	1	7	0	-2	8
O=C(O)c1cc(O)ccc1NC(=O)C(c1ccccc1)c1ccccc1	12	0	24*	-10	-1	7
CCC(C(=O)c1ccc2ncccc2c1)c1ccccc1 (stereo not drawn)	2	-3	25*	1	10	10
CCc1ccc(N2CN(CCc3ccccc3)CNC2=S)cc1	0	-1	x	10	x	x
Cc1nn(C)cc1S(=O)(=O)N1CCN(c2cccc(Cl)c2)CC1	4	-3	5	8	-1	5
COc1ccccc1CCn1c(N)c(C#N)c2nc3ccccc3nc21	0	3	-4	23	-1	3
CCCCn1nc(NS(=O)(=O)c2cccc3nonc23)c2cc3cccc(C)c3nc21	32*	1	11	11	15	12
Cc1c(C)c2cc(Cl)c(O)c(CN(C)C)c2oc1=O	0	2	0	0	0	3
COc1ccc(C2=CC3=C(Br)C(=O)C(C)(OC(=O)c4ccc(Cl)nc4)C(=O)C3=CO2)cc1 (stereo not drawn)	28*	6	x	0	x	x
CCCCCCSC1=C(C#N)C(c2ccc(C)o2)CC(=O)N1 (stereo not drawn)	25*	-3	5	6	18	10
O=C(NCCS(=O)(=O)c1ccc(Br)cc1)c1ccc(Cl)cc1	5	-1	28*	7	5	-2
COC/C=C/C1=CC2=CC(=O)C(C)(OC(=O)c3cnc4ccccc4n3)C(=O)C2=CN1c1ccc(CO)cc1 (stereo not drawn)	39*	11	x	5	x	x
O=C(CCc1ccc(S(=O)(=O)N2CCOCC2)cc1)N/N=C/c1ccc(O)c(O)c1O	28*	4	3	5	5	13
